# From PubChem
# Rows were chosen to be rich in hits. Some 4.3% of all compounds tested hit in one or more screens of this group.
# BoNT F protease: blocks Botulinum neurotoxin F light chain protease | 360,000 tested, 0.22% active | inhibition, % at 10 µM | Multiplex microsphere protease cleavage assay, flow cytometry; in the data active means inhibition above about 35%, passing the limit was not always enough; inconclusive means no clear call, values can overlap the other calls; further: plate controls were buffer without enzyme for full effect and enzyme alone for no effect
# MazF activator: increases E. coli MazEF RNase cleavage of RNA; activation, % at 20 µM; P0AE70; 350,000 tested, 0.32% active; FAM/BHQ RNA-DNA oligo cleavage fluorescence, 5 h; in the data active means activation above about 50%
# Autofluor counter: compound fluorescence in toxin protease inhibitor counterscreen | AID 624483 | 360,000 tested, 3.1% active | fluorescence intensity (test concentration not listed) | compound autofluorescence counterscreen, microsphere flow cytometry; hits give high values; in the data active means fluorescence intensity above about 16000; inconclusive means no clear call, values can overlap the other calls
# PfHsp40 yeast: compounds rescuing yeast from Plasmodium falciparum HSP40 toxicity. S. cerevisiae expressing PfHsp40, growth rescue, ATP luminescence. growth rescue, % at 12.5 µM. 340,000 tested, 0.68% active. AID 504582; in the data active means growth rescue above about 28%, passing the limit was not always enough; inconclusive means no clear call, values can overlap the other calls;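 further: yeast W303a lacking pdr1 and pdr3 grown in galactose medium; growth measured after three days at 30 °C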
# BoNT-A LC inh2: BoNT A light chain protease inhibition; multiplex microsphere protease substrate cleavage, flow cytometry; inhibition, % at 10 µM; 360,000 tested, 0.17% active; AID 588499; further: plate controls were buffer without enzyme for full effect and enzyme alone for no effect
# Anthrax LF inh2: anthrax lethal factor protease inhibition | inhibition, % at 10 µM | 360,000 tested, 0.12% active | multiplex microsphere protease cleavage assay, LF | P15917; further: plate controls were buffer without enzyme for full effect and enzyme alone for no effect
# Target sequence (P15917 whole entry, looked up): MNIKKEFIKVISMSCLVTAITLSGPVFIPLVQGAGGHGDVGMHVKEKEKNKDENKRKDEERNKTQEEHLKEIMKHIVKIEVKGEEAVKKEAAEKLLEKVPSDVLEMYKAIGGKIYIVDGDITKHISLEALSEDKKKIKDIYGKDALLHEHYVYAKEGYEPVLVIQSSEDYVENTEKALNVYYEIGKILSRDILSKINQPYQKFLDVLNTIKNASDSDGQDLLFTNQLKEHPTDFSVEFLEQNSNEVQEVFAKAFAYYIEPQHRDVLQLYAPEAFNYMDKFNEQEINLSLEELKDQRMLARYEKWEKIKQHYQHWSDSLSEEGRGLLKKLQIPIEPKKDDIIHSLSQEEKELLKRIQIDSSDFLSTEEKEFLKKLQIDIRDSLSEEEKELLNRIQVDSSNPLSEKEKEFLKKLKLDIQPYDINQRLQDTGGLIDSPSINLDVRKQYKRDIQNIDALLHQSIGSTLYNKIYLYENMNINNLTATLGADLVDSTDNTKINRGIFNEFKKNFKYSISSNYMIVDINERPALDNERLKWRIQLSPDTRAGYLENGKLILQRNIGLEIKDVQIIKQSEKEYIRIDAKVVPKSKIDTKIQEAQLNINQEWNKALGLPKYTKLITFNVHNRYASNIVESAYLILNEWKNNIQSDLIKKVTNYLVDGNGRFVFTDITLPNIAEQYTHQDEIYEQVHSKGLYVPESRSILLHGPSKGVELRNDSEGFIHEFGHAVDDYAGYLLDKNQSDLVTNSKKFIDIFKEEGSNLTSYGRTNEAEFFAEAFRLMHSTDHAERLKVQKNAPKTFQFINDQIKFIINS
# Starred values were filed as active, the others as inactive; ? = inconclusive; . = no result shown. Unless noted, no stated cut-off is given here; in the data, active means inhibition above about 30%; inconclusive means no clear call, values can overlap the other calls; inactive means below that.
SMILES,BoNT F protease,MazF activator,Autofluor counter,PfHsp40 yeast,BoNT-A LC inh2,Anthrax LF inh2
COc1cc(CN2C(=O)C(C)ON=C2c2ccccc2F)cc(OC)c1 (stereo unspecified),-3.3,.,5899,.,-0.7,-0.4
Cn1c(=O)n(C)c2cc(S(=O)(=O)N3CCCCC3)ccc21,13.1,7.5,3054,-1.0,-0.4,0.5
O=c1ccc(S(=O)(=O)N2CCCC2)cn1Cc1nc(-c2ccc(F)cc2)no1,-372.7,0.6,57271*,0.6,-213.0,-56.3
Nc1nc(-c2cccnc2)nn1C(=O)COc1ccccc1,-6.2,7.4,24503*,-0.4,-2.5,-2.4
COC(=O)c1[nH]c2cc(OC)ccc2c1NC(=O)CCN1CCN(c2ccccc2)CC1,1.3,7.1,23523*,-0.6,0.4,-2.2
Cn1c(SCC(=O)N2CCCCC2)nnc1-c1ccc(S(=O)(=O)N2CCOCC2)cc1,-5.4,6.9,17538*,-1.7,-2.8,-4.0
Cc1ccccc1-n1nnnc1-c1ccccc1,-2.2,4.1,23616*,0.0,-2.6,-1.9
Cc1c(/C=N/NC(=O)C(C)(C)Oc2ccc(Cl)cc2)cnn1C,-10.6,2.1,11508,-0.8,-0.7,0.0
O=[N+]([O-])c1ccccc1/C=C/CN1CCSCC1,?,4.1,3131,-0.6,3.3,9.7
O=C(NC1CCCC1)C(c1ccccn1)N(C(=O)c1csnn1)C1CC1 (stereo unspecified),-7.2,-9.4,16748*,2.4,-2.0,-2.2
Cc1ccc(NC(=O)c2ncn(CCCN[C@H](C)c3cccc4ccccc34)n2)cc1C,-23.4,13.4,3935,-0.8,-0.2,2.6
CCOC(=O)C1=C(COC(=O)COc2ccc(OCC)cc2)NC(=O)NC1C (stereo unspecified),?,-2.3,4452,-0.4,-0.7,3.0
Cc1cccc(OCC(=O)Nc2ccc3nc(C)sc3c2)c1,1.8,20.1,3368,-1.1,1.2,4.0
CCN(CC(=O)Nc1ccc(NC(C)=O)cc1)C(=O)c1ccc(NC2CC2)c([N+](=O)[O-])c1,-2.6,-2.0,5422,-1.6,0.7,1.8
CCN(C(=O)c1cccs1)C1CCS(=O)(=O)C1 (stereo unspecified),-0.1,2.1,6009,-1.4,-1.3,-1.3
CCOC(=O)CN1C=C(c2ccc3ccccc3n2)C(C[N+](=O)[O-])c2ccccc21 (stereo unspecified),5.5,233.1*,7947,2.9,2.2,-3.8
COc1cc(OC)cc(C(=O)Nc2ccc(S(=O)(=O)N(C)C)cc2)c1,-1.7,-4.1,19847*,-0.9,0.6,-2.5
Cc1nnc(SCC(=O)N(CC(C)C)c2c(N)n(Cc3ccccc3)c(=O)[nH]c2=O)n1N,-9.1,5.1,6738,-0.4,-4.4,-1.2
COc1ccccc1C(=O)Oc1ccc2c(c1)O/C(=C\c1ccncc1)C2=O,7.0,206.3*,2024,-0.4,2.4,-2.1
CCc1nc2ccccc2c(C(=O)O)c1C,3.7,7.9,22245*,-1.0,3.2,4.3
O=C(O)/C=C/C(=O)c1ccc2c(c1)CCc1ccccc1-2,2.7,-20.7,3741,429.6*,0.0,-0.3
CCC(C)(C(=O)NC1CCCCC1)N(C(=O)c1cnccn1)c1c(C)n(C)n(-c2ccccc2)c1=O (stereo unspecified),-2.2,1.4,21469*,-0.5,?,-0.2
Cc1nc(NC(=O)c2ccc(-c3cc4ccccc4oc3=O)cc2)ccc1Br,-8.5,-166.7,2124,0.1,-1.0,-0.6
Cc1ccc(OC(=O)COc2ccccc2C)cc1,-11.2,8.2,3589,-0.4,-5.5,8.3
S=C(Nc1ccc(Cl)c(Cl)c1)NC1CCCCC1,-4.8,22.1,21140*,190.5*,-1.7,0.7
SMILES,BoNT F protease,MazF activator,Autofluor counter,PfHsp40 yeast,BoNT-A LC inh2,Anthrax LF inh2
Cc1ccc(-c2nc3ccc(Br)cn3c2Cc2ccsc2)cc1,-20.3,.,5688,.,19.2,10.2
COC(=O)C(NC(=O)C(C)Oc1ccccc1)C(C)C (stereo unspecified),0.5,2.3,20348*,0.2,?,-6.4
CC(=O)c1nc2ccccc2n1S(=O)(=O)c1ccc(Cl)cc1,-13.3,-0.9,18292*,1.8,?,-0.1
COC(=O)CC1(c2ccccc2)C(=O)c2ccccc2C1=O,-1.5,8.4,16568*,-1.0,?,-0.5
CC1CSc2ccccc2NC1=S (stereo unspecified),-2.5,8.3,16476*,1.5,-0.2,-5.6
O=C(O)C/C(=C\c1ccc(Cl)cc1)c1nc2ccccc2o1,2.4,5.2,4417,135.0*,0.7,-4.9
